In the supplement of paper PMC6555819:

tested on: VDR:RXRa (NR concentration 270 nM, RXRa partner concentration 90 nM); experiment: PBM binding z-score (relative to random genomic background probes); higher = stronger binding; sequences stand for … in GC…GCGATTGACAGCGTAGAATGAAGG
Method: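 Protein-binding microarray (Agilent 4x180K custom design, double-stranded 60-nt probes: 5' GC cap, 34-nt variable region, 24-nt constant primer region; full probe sequence given). Purified or IVT nuclear receptor:RXRα heterodimers (3:1 NR:RXRα, mostly 270:90 nM) or homodimers were incubated for 1 h in PBS with 2% milk and no ligand, then detected with Alexa488 antibodies. Fluorescence from o1-orientation probes (~5 replicates averaged) was converted to z-scores against 500 random hg19 background probes. Variable regions are seed direct-repeat (DR0–DR5) sites, all their single-nucleotide variants and half-site ablations.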

Row | Sequence | PBM binding z-score
1 | ACTAGCATGCCAAGTTTGGGTCACTCAAACAAAG | 0.531
2 | CGTCCAAGGTCACTGCTAGGTCAGTGAAAGCATT | 5.09
3 | AGAATGAGGTTACCAAAGATTAGGGAAACGCTTG | 1.05
4 | GCTGCTAGGTCAAGTGATGGTCAGCTAAAGCTCG | 1.63
5 | ACTATTAGTTGAGACTAGGGCAACCGATAGGTTG | -0.386
6 | TAGCCTAGGTCATTCAGGGGCCAGTATAGAAAGC | 3.26
7 | TCGAGTAGGTTTCCAATGGGGCATTCAGCTTTCT | -0.464
8 | CCAGACAGGTGAGAAGGTAACTAAGCCTCGATTA | -0.0342
9 | CCGAGTAGGTTATGTGGCATTCAGGCAACGGTGA | -0.184
10 | CAAACTAGGTCAGCGGAAGGTCAAAGTCCGCATG | 5.07
11 | GCGACTGGGGCATCAGCAGGTTCCCATAACTTAA | -0.515
12 | TCTTGTAGTTCAACAGGAGGTTAAGAAAGATCGA | 2.57
13 | AGAATGAGGTTATGCGTAGATCAGGGAAGAAAGT | 1.15
14 | CCTACTGGGCCAAAGGTCACTGATTCCAATGCTC | 4.55
15 | CGTCCACGGTCAAAGGTCAGTGAAGAGATGACGG | 3.76
16 | TCTCGTAGATCAGCAGGTTAAGAAAGCTGGCCAA | 0.21
17 | AGTCAAAGTTCAGGACGAGGTAACCTAAAGCACG | 2.94
18 | CGTCCAAGGTCAAGGTAAGTGAAAGAGACTCGAA | 3.76
19 | CAAACTAGGTAAAGAGGTCAAAGTCCGCTTCCCG | 4.92
20 | ATCTCTAGGTAAATATAGTTCAGTGAATGCAAAT | 1.44

Row | Sequence | PBM binding z-score
21 | GCTTACGCGTCAAAGGTTATAGCATGAATAGAAT | 1.12
22 | ATCTCTAGGTAAAGAAAGTTCAGTGAATGCAAAT | 2.17
23 | TAGCCTAGGTCATGCGGGCCAGTCTAGTGTCGGC | 2.82
24 | TCTGCTAGGTCGACGATGGTCAGCTAATCTGCTA | -0.229
25 | TCTTGTAGATTAAGCAGGTTAAGAAAGCCTGAGT | 0.313
26 | GCTATTAGTTGATAGGGCAACCGAATGATTCTCG | -0.195
27 | GCAGACAGGTGAAACGCACGTAACTCAGGGTGGC | -0.568
28 | ATCTCTAGGTAACCTAGTTCAGTGAATGCCGAAC | 1.96
29 | CGTCCAAGGTCAATGTCAGTGAAAGAGACTCGAA | 3.45
30 | ACAGACAGGAGATGAAGGTAACTCAGGCTATCAT | 0.143
31 | TCTAGTTCGTCAAAGGTCACACACTCGAAATGCG | 5.77
32 | CCTCGGAGGACAACAGCAGGTCAGAGCTGCCAGA | 0.333
33 | GCGATTGGGGCATCAGCAGGTTACCATAACTTAA | 0.0705
34 | CTACCAAGGTGAACAATGTCGTTGATTACTATTC | 1.37
35 | CGTGCAAGGTCAAAGGTCAGTGAAGAGATGACGG | 6.7
36 | GCTTGTAGATCAAGGTTACGAAAGACTAAGCTAA | 0.359
37 | AGAATGAGGTTAAGACCAGGGAAACAGAATACAT | 1.03
38 | TCGAGTAGGTTAGACGGGGCATTCAGCCAACATA | 1.29
39 | GCATATTGGTAATACAAGGTGAAAGTCCGATTGT | -0.16
40 | GCAGACAGGTGAAACGTAGGTAACTCAGGGTGGC | -0.315
